# Laboratory results: PubChem BioAssay (NCATS)
# Inconclusive results are not listed. Unmarked numbers belong to inactive results. Calls of active or inactive are those of the source. The call rests on the fitted dose curve; in most records, active means well fitted cell-killing curve with a large enough effect; inconclusive means small, poorly fitted or top-dose-only effect; inactive means flat fitted curve, though single readings scatter.
# Assay: Cell Viability - LYMP2-009 (AID 968);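 further: cells exposed to compound for 24 h at 37 °C; nearly all actives have a fitted effect of over 55% in size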;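 on activity change, negative = viability loss: 0% = DMSO alone and the full-kill end = tetraoctylammonium bromide at 92 µM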
# Conditions: LYMP2-009 lymphoblastoid cell viability; series mostly up to 92.2 µM; activity change, negative = viability loss: at the top concentration
# From the text: NIH Chemical Genomics Center [NCGC]
# NIH Molecular Libraries Screening Centers Network [MLSCN]
# National Institutes of Environmental Health Sciences [NIEHS]
# National Toxicology Program [NTP]
# We have developed a 1536-well cell-based assay for quantitative high throughput screening (qHTS) against a number of cell lines to determine in vitro cytotoxicity of small molecules. This particular assay uses a human lymphoblastoid cell line (LYMP2-009) purchased from Coriell Institute for Medical Research.
# NCGC Assay Protocol Summary:
# The CellTiter-Glo luminescent cell viability assay (Promega) is a homogeneous method to measure the number of viable cells in culture. The end point readout of this assay is based on quantitation of intracellular ATP, an indicator of metabolic activity, using the luciferase reaction. Luciferase catalyzes the oxidation of beetle Luciferin to oxyluciferin and light in the presence of ATP. The luminescent signal is proportional to amount of ATP present.
# Using the CellTiter-Glo luminescent cell viability assay, the amount of cellular ATP was measured in the lymphoblastoid cell line with complete culture medium following compound treatment for 24 hours. The assay was performed in opaque white Kalypsys 1536-well plates. In the screen, tetraoctylammonium bromide was used as positive control. Library compounds were measured for their ability to cause acute toxicity in the cell line, as reflected by a decrease in intracellular ATP levels, in a concentration-dependent manner. […] AC50 values were determined from concentration-response data modeled with the standard Hill equation.
# qHTS protocol for CellTiter Glo lymphoblastoid cellular assay
# [Step] [Parameter] [Value] [Description]
# 1. Reagent; 5 uL; 2500 lymphoblastoid cells/well
# 2. Time; 5 hr; 37 C incubation
# 4. Controls; 23 nL; Tetraoctylammonium bromide 6.4pM to 92 uM
# 5. Time; 24 hr; 37 C incubation
# 6. Reagent; 5 uL; CellTiter Glo reagent
# 7. Time; 30 min; Room Temperature
# 8. Detection; Luminescence; Viewlux plate reader
# Keywords: cell viability, cytotoxicity, lymphoblastoid cell line, luminescence, NTPHTS, NTPHTS_NCGC, NIEHS, DSSTox, MLSMR, MLSCN, NIH Roadmap, qHTS, NCGC
# Potency means the concentration at half of the fitted maximal effect.
SMILES,"activity change, negative = viability loss [%]",Potency
C=CCCl,-8.38,–
O=C(Cl)c1ccccc1F,-10.3,–
Cc1ccc([N+](=O)[O-])cc1,-9.21,–
Oc1c(Cl)c(Cl)cc(Cl)c1Cl,-10.1,–
Nc1ccc([N+](=O)[O-])cc1[N+](=O)[O-],-8.21,–
CCCBr,-1.68,–
CC(=O)CCC(C)=O,-0.107,–
CC(C)OS(C)(=O)=O,-9.1,–
Nc1ccc2ccccc2c1,-9.25,–
CC(C)[N+](=O)[O-],-0.0962,–
ClCc1ccccc1,-11.3,–
C=C(Cl)CCl,-13.2,–
NNC(N)=S,3.34,–
BrCCc1ccccc1,-7.95,–
CC(C)(COCC1CO1)COCC1CO1 (stereo not given),-16.6,–
CC(C)CC(C)N (stereo not given),0.277,–
N#CC(Cl)(Cl)Cl,-7.38,–
COc1ccccc1N,-9.79,–
BrCC(Br)(Br)Br,–,31.6 µM (active)
C=CCOCC1CO1 (stereo not given),3.92,–

SMILES,"activity change, negative = viability loss [%]",Potency
Clc1cc(Cl)c(Cl)c(Cl)c1,-10.5,–
OCCCCO,-3.62,–
Oc1ccc(Cl)c(Cl)c1,-9.69,–
O=[N+]([O-])c1cccc(O)c1,-6.11,–
COc1cc(-c2ccc(N)c(OC)c2)ccc1N,-4.51,–
Cc1ccc(N)c(C)c1,-3.38,–
ClCCOCCCl,-2.51,–
ClC(Br)Br,-5.46,–
O=Cc1ccc2c(c1)OCO2,-13,–
CCCCCCCCCCCCCl,-0.394,–
Clc1ccccc1,-7.24,–
S=c1[nH]c2ccccc2[nH]1,-5.03,–
ClCCBr,3.45,–
Cc1cccc(N)c1C,-22.3,–
CC(C)Br,-0.188,–
BrC(Br)Br,-5.8,–
ClC(Cl)Br,-1.61,–
O=[N+]([O-])c1ccccc1O,-3.51,–
ClC(Cl)C(Cl)Cl,-3.24,–
N#CC(Br)Br,–,50.1 µM (active)
